Source: PubChem
IDE exosite inh = exo-site inhibitors of human IDE, primary screen, biochemical, fluorescence anisotropy, probe displacement | purified IDE, FL-6b probe fluorescence polarization; active compounds read low | z-score at 20 µM | 17,000 compounds, 6.3% hits;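 active = z-score of -3 or lower, meaning strong loss of probe binding signal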;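 note: His-tagged human IDE residues 42-1019 made in E. coli with 30 nM FL-6b probe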
A number is an active result; – = inactive. The entries come from a sample that favours hits as a whole.

SMILES | IDE exosite inh
COc1ccc2c3c([nH]c2c1)[C@H](CO)N(C(=O)CC1CC1)CC31CCN(Cc2ccncc2)CC1 | –
Cc1ccccc1S(=O)(=O)N1CCCCN2[C@@H](CO)[C@@H](c3ccc(-c4cncnc4)cc3)[C@@H]2C1 | -4.3
COCC(=O)Nc1ccc2c(c1)[C@@H]1C[C@@H](CC(=O)N3CCOCC3)O[C@@H](CO)[C@@H]1O2 | –
COc1cccc(C#Cc2ccc([C@@H]3[C@H]4CN(C(C)=O)CC(=O)N4[C@H]3CO)cc2)c1 | -3.9
O=C(c1ccc2c(c1)OCO2)N1CC(=O)N2[C@H](C1)[C@H](c1ccc(C#Cc3ccccc3)cc1)[C@@H]2CO | -3.5
C[C@@H]1CCCCO[C@H](CN(C)CC2CCCCC2)[C@H](C)CN([C@H](C)CO)C(=O)c2cc(NS(C)(=O)=O)ccc2O1 | –
CCCNC(=O)N1[C@@H]2CNC[C@H]1C2c1ccc(-c2ccc(C#N)cc2)cc1 (some centres not stated) | –
CN(C)C(=O)c1ccc(-c2ccc([C@H]3[C@H]4CN(C(=O)C5CCCC5)CC(=O)N4[C@H]3CO)cc2)cc1 | –
COc1cccc(C#Cc2ccc([C@@H]3[C@@H](CO)N4C(=O)CN(C(=O)c5ccccc5)C[C@@H]34)cc2)c1 | –
COc1ccccc1-c1ccccc1[C@H]1[C@@H](C#N)N(C(=O)C2CC2)[C@@H]1CO | –
O=C(C1CC1)N1CC(=O)N2[C@H](C1)[C@H](c1ccc(C#CCc3ccccc3)cc1)[C@@H]2CO | -4.6
O=C(C1CCOCC1)N1CC(=O)N2[C@H](CO)[C@H](c3ccc(Br)cc3)[C@@H]2C1 | –
O=C(C[C@@H]1CC[C@@H](NC(=O)c2ccc(F)cc2)[C@@H](CO)O1)NCCc1ccccc1 | –
O=C(c1ccc2c(c1)OCO2)N1CC(=O)N2[C@H](C1)[C@H](c1ccc(-c3ccccc3)cc1)[C@@H]2CO | –
COc1ccccc1C#Cc1ccc([C@@H]2[C@@H](C#N)N(C(=O)C3CC3)[C@H]2CO)cc1 | -4.2
Cn1cnc(S(=O)(=O)N2CCCCN3[C@@H](CO)[C@@H](c4ccc(-c5cccc(F)c5)cc4)[C@@H]3C2)c1 | -4.6
C/C=C/c1ccc([C@H]2[C@@H](CO)N(S(C)(=O)=O)[C@H]2CN(CCC)C(C)=O)cc1 | –
CN1c2ccc(Br)cc2[C@H]2[C@H](CCN2C(=O)C2CCC2)[C@@H]1CO | –
CN1C(=O)c2cc(NS(C)(=O)=O)ccc2OC[C@@H]2O[C@@H](CC(=O)N3CCOCC3)CC[C@H]21 | –
CNC[C@@H]1Oc2cc(C#Cc3ccccc3OC)ccc2S(=O)(=O)N([C@@H](C)CO)C[C@H]1C | –
COc1ccc2c3c(n(C)c2c1)[C@@H](CO)N(C(C)=O)CC31CCN(C(=O)Nc2ccccc2F)CC1 | –
O=C(Nc1cccc(F)c1)N1CC(=O)N2[C@H](CO)[C@H](c3ccc(-c4ccccc4)cc3)[C@H]2C1 | –
C[C@@H]1CCn2cc(nn2)COC[C@@H](c2ccccc2)NC1=O | –
O=C(c1ccc(F)cc1)N1CCCCN2[C@@H](CO)[C@@H](c3ccc(C#CC4(O)CCCC4)cc3)[C@@H]2C1 | –
CC(=O)N1CC(=O)N2[C@H](CO)[C@@H](c3ccc(C#Cc4cccnc4)cc3)[C@H]2C1 | –
SMILES | IDE exosite inh
C/C=C/c1ccc([C@@H]2[C@H](CO)N(C(=O)COC)[C@H]2CNC(=O)CC)cc1 | –
CN1C(=O)c2cc(NC(=O)c3cccc(F)c3)ccc2OC[C@@H]2O[C@H](CC(=O)NCc3ccccc3Cl)CC[C@@H]21 | –
CC(=O)N1[C@H](CO)[C@@H](c2ccccc2)[C@@H]1CN(C)C(=O)c1ccccc1F | –
Cc1ccccc1-c1ccc([C@H]2[C@@H](CO)N3CCCCN(S(=O)(=O)Cc4ccccc4)C[C@H]23)cc1 | –
Fc1ccccc1CN1[C@@H]2CNC[C@H]1C2c1ccc(-c2ccncc2)cc1 (some centres not stated) | –
COc1ccc(-c2ccc([C@@H]3[C@@H](CO)N(C(=O)c4cccc(F)c4)[C@H]3C#N)cc2)cc1 | –
CO[C@@H](C(=O)N(C)C[C@H]1OCc2ccccc2-c2ccccc2C(=O)N([C@H](C)CO)C[C@@H]1C)c1ccccc1 | –
Cc1ccccc1-c1ccc([C@@H]2[C@@H](CO)N3CCCCN(CC4CC4)C[C@H]23)cc1 | -6.8
CCC(=O)N1[C@@H]2Cn3c(ccc(-c4ccccc4F)c3=O)[C@H]1[C@@H](C(=O)NC1CCC1)[C@@H]2CO | –
COc1ccccc1C#Cc1ccc([C@@H]2[C@@H](C#N)N(C(=O)C3CC3)[C@@H]2CO)cc1 | -6.4
OC[C@H]1[C@H](c2ccc(-c3cccnc3)cc2)[C@@H]2CN(CC3CC3)CCCCN12 | –
C/C=C/c1ccc([C@@H]2[C@@H](CO)N(C(=O)C3CCC3)C23CN(C(=O)NC(C)C)C3)cc1 | –
OC[C@H]1[C@H](c2ccc(-c3ccccc3)cc2)[C@H]2CN(Cc3cncnc3)CCCCN21 | –
CN(C)C(=O)c1cccc(-c2ccc([C@@H]3[C@H]4CN(C(=O)CC5CC5)CC(=O)N4[C@H]3CO)cc2)c1 | –
CCNC(=O)C[C@H]1CC[C@H]2[C@@H](COC[C@@H](O)CN2C(=O)C2CCCC2)O1 | –
C/C=C/c1ccc([C@@H]2[C@@H](CO)N3C(=O)CN(C(=O)NC4CCCC4)C[C@@H]23)cc1 | -3.19
CN1CCN(C(=O)C[C@@H]2CC[C@@H]3[C@H](COC[C@H](O)CN3C(=O)c3ccccc3F)O2)CC1 | –
Cc1cccc(S(=O)(=O)N2C[C@@H]3N[C@H](C2)C3c2ccc(-c3cncnc3)cc2)c1 (some centres not stated) | –
CN(C)C(=O)c1cccc(-c2ccc([C@@H]3[C@@H](CO)N(C(=O)C4CCC4)[C@H]3C#N)cc2)c1 | –
CCCNC(=O)N(C)C[C@@H]1Oc2cc(C#C[C@H](C)O)ccc2S(=O)(=O)N([C@@H](C)CO)C[C@@H]1C | –
O=C(Cc1cccnc1)N1CC(=O)N2[C@H](CO)[C@@H](c3ccc(/C=C/c4ccccc4)cc3)[C@@H]2C1 | –
CC(C)NC(=O)Nc1ccc2c(c1)C(=O)N(C)[C@@H]1CC[C@H](CC(=O)NCc3ccc(F)cc3)O[C@H]1CO2 | –
COc1ccc2c3c(n(C)c2c1)[C@@H](CO)N(C(=O)Nc1ccc(F)cc1)CC31CN(C(=O)CN2CCOCC2)C1 | –
C/C=C/c1ccc(C2[C@H]3CNC[C@@H]2N3S(=O)(=O)c2cn(C)cn2)cc1 (some centres not stated) | –
O=C(C[C@@H]1C[C@@H]2c3cc(NC(=O)C4CCOCC4)ccc3O[C@@H]2[C@H](CO)O1)NCCN1CCCCC1 | –
O=C(CN1CCOCC1)N1CCCCN2[C@H](C1)[C@@H](c1ccc(Br)cc1)[C@@H]2CO | –
NCC[C@@H]1CC[C@H](NC(=O)NC2CCCCC2)[C@H](CO)O1 | –
CCS(=O)(=O)N1CC(=O)N2[C@H](CO)[C@@H](c3ccc(-c4cccc(F)c4)cc3)[C@@H]2C1 | -3.18
O=C(Nc1nccs1)[C@@H]1[C@@H](CO)[C@@H]2Cn3c(cccc3=O)[C@H]1N2C(=O)C1CC1 | –
CCCC#Cc1ccc([C@@H]2[C@H](C#N)N(C(=O)C3CCCC3)[C@H]2CO)cc1 | –
